# ± gives the standard deviation of the averaged measurements. Over roughly 25,000 sequences, “ln(normalized median fluorescence intensity)” has its median near 10; the highest 2% begin near 12. For the sample, the highest values were picked, then their nearest neighbours and some sequences at random.
# System: PfAP2-G AP2 domain (GST-tagged)
# Assay: gcPBM binding intensity (ln(normalized median fluorescence intensity)); higher = stronger DNA binding
# Method in brief: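 Binding of GST-tagged P. falciparum DNA-binding domains, expressed in E. coli and used at about 25 μg on average, was carried out for 1 h in 1× PBS containing 1% milk, 0.2 mg/ml BSA, 0.5% salmon testes DNA and 0.03% Triton X-100. The target was an Agilent 4 × 180k array of primer-extended double-stranded 36-bp intergenic genomic probes plus negative controls, read with Alexa488 anti-GST antibody at 488 nm. Binding intensity is the highest Masliner-normalised natural-log median intensity across replicate spots of either probe orientation.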
row,Sequence,gcPBM binding intensity (ln)
1,TCTTCACCACGTGGAAGTACATAAAAAGATACACAA [XGTACX_site4747],11.4 ± 0.93
2,CGTTACACAAAAATATGTACATATATACATATATAT [XGTACX_site4631],11.1 ± 0.64
3,TTGGATGATTAAGGGGGACACACGTTTATATATTTA [CACACA_site338],11.4 ± 0.79
4,ATATATGAAAATATATGTACACAACATATAAAATAG [XGTACX_site5132],11.4 ± 0.83
5,CAAAAAGGAATGTATGCACACAATTGATTTTAACTC [CACACA_site1468],10 ± 0.13
6,TATATTTATAGGTACACACACACATATAAATAAATA [CACACA_site6345],11.3 ± 0.98
7,TTGTGAAATAAAATTTGTACACACATATATATATAT [XGTACX_site1078],11.2 ± 0.86
8,AATTTCAATTTCTGTTGTACACTTTTTAATAGTAAA [XGTACX_site4085],11.4 ± 0.88
9,TTAATATTTTGATGTGTACACATTAAAATAGTTTTA [CACACA_site5712],11.8 ± 0.89
10,AACAATTTTTAAAGGTGTACAATATGTATATAAGAA [XGTACX_site254],11.6 ± 0.93
11,TTTTTTTTTTTGTGAGTGCACGTATGAAGAGAAAAA,10.9 ± 0.8
12,ATATAAATATTTATTAGTACACATTAGTGTAGTTTT [XGTACX_site4493],11.5 ± 0.88
13,ATAATTAAATAAAAAAGTACACATACATCATAATGC [XGTACX_site7656],11.5 ± 0.87
14,AAAATCTAGGTATTTATACACACTAATATAATATAC [CACACA_site8108],10.2 ± 0.28
15,ATTTTATAACATTCATGTACACATTTCATTTATTTG [XGTACX_site3028],11.3 ± 0.77
16,TTTTGTAATTTTGTATGTACACATTAAAGTAATATG [XGTACX_site2401],11.5 ± 0.91
17,AAGATATGTACTAATACACACACATATATATATATA [CACACA_site8249],11.2 ± 0.79
18,ATAAAAATAAAAAGATGTACGTATTTTTTTTTTTTT [XGTACX_site5329],11.6 ± 0.91
19,TATTTATACATACGTACACACAAATATTAAAATATA [CACACA_site7004],11.5 ± 0.96
20,GACAAATTATTGTGTACACAATATTATTATATATAC [CACACA_site6020],11.6 ± 0.89
21,CATAATGTAAATAAGTGTACACATATATAATACATA [XGTACX_site3108],11.6 ± 0.9
22,AATAACAATTATAAAAGTACAGATTTTTATTTCTAA [XGTACX_site5746],11.1 ± 0.79

row,Sequence,gcPBM binding intensity (ln)
1,TATACATATAAATTGTGTACACATATATATATATTT [XGTACX_site7875],11.6 ± 0.92
2,AAATTTAGTAAAAAATGTACGTAAAATGTAAAATAT [XGTACX_site1314],11.5 ± 0.73
3,TCGATATATAGACACACACACTTTTAATAATTAAAT [CACACA_site7726],10.2 ± 0.24
4,CATAAAATTGTATTTTGTACACATTTTGTATACATT [XGTACX_site5705],11.4 ± 0.82
5,TATATACATATATGTACACACATTACAGATGTACAT [CACACA_site966],11.7 ± 0.93
6,TATCCATTATTTAAAAGTACAAAAAACGATTTACAC [XGTACX_site2979],11.3 ± 0.8
7,TAAATAGATGTTTTATGTACGTATAAATAAAAAAAA [XGTACX_site3412],11.7 ± 0.88
8,ATATATATACTGTGTACACAAATATATATTATATAT [CACACA_site6104],11.6 ± 0.84
9,AAGATACACTTAATCGCACACGAAATTATATATTTA [CACACA_site3063],10.1 ± 0.24
10,TATATATATATAATGTGTACACAAATATATATTATA [XGTACX_site8786],11.7 ± 1.1
11,AAAAAAAATTAGGAAACATGCATGTCCCGATAAATA [TGCATGCA_site149],10.28 ± 0.049
12,TTAAAAATGATTGAATGTACAGATTAATATAATTTT [XGTACX_site7394],10.7 ± 0.28
13,CCCATATTATAGGTGTGTACATAAAAGTATATATAA [XGTACX_site3629],11.6 ± 0.95
14,TACACAAAACATAAAAGTACATAATAATAAAGTTAA [XGTACX_site8872],11.3 ± 0.6
15,TTATAGTAATAATAATGTACATTTATACACATATAT [XGTACX_site1965],10.9 ± 0.47
16,GAAAATACGTTTAATCGTACATATATATAATATATA [XGTACX_site4243],11.1 ± 0.88
17,AATATTTTTAATTAATGTACATATTTATTATATAAA [XGTACX_site5112],11.2 ± 0.76
18,GTATAACTTTTGCGCGTACACACATTTATCCTCTTT [CACACA_site208],11.7 ± 0.86
19,TCATCATGTATGTACACACATACATATATTATGTAC [CACACA_site1386],11.7 ± 0.8
20,GAGAAAAGGAAATTCACACATATAAAGAAAGATCTA [CACACA_site5420],9.865 ± 0.064
21,TATATAATATATTAATGTACGTTATATGTATTCCTT [XGTACX_site6140],11.2 ± 0.81
22,TTTTTTTGCGCGGGAAGAATAAAATTTATAGAATAT [TGCATGCA_negctrl_site306],10.4 ± 0.36
